Only some compounds are listed: those with a hit (about 8.9% of all), similar ones and a draw of the others.
12-hLO inh = 12-hLO (ALOX12) enzyme inhibition | P18054 | purified 12-hLO, xylenol orange hydroperoxide absorbance | Potency, µM (top dose mostly 57.1 µM), for the others: at the top dose activity change, negative = inhibition, actives largely listed as inhibitors | actives 0.12% (n = 150,000) | AID 1452; further: potency means the concentration at half of the fitted maximal effect; nearly all actives have a fitted effect of over 55% in size
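Hydroperoxide formation by human 12-lipoxygenase from 40 uM arachidonic acid was followed colorimetrically via ferric-xylenol orange complex, using the 573/405 nm absorbance ratio. Enzyme concentration was 150 nM, with 30 min reaction at room temperature.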
ALDH1A1 block = ALDH1A1 (human) enzyme inhibition. actives 7.3% (n = 220,000). Purified ALDH1A1, NADH fluorescence, propionaldehyde substrate. P00352. AID 1030. Potency, µM (series often up to 75.3 µM), inactives show top-dose activity, negative = inhibition, actives largely listed as inhibitors; active means well fitted inhibition curve with a large enough effect, not every such curve was filed as active; inconclusive means small, poorly fitted or top-dose-only effect, or another doubt; inactive means no such curve, though single readings can be large or run the other way;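 further: potency means the concentration at half of the fitted maximal effect; plate controls were no enzyme wells and a reference inhibitor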
IMPase cell inh = IMPase inhibition in cells; 120,000 tested, under 10 active; CHO-M1 cells, IP1 accumulation, HTRF TR-FRET ratio; inhibition (IP1 accumulation), % at 46.1 µM; active means well fitted curve in the direction sought with a large enough effect in the signal ratio, not every such curve was filed as active; inconclusive means small, poorly fitted or top-dose-only effect, or a change in a side signal; inactive means no such curve, though single readings can be large or run the other way; the % refers to the signal ratio;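 further: cells stimulated with carbachol in lithium chloride buffer; plate controls were DMSO basal wells for no effect and reference inhibitor wells for full effect; higher means more IMPase inhibition seen as more IP1 and lower FRET ratio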
Target sequence (P97697 whole entry, looked up): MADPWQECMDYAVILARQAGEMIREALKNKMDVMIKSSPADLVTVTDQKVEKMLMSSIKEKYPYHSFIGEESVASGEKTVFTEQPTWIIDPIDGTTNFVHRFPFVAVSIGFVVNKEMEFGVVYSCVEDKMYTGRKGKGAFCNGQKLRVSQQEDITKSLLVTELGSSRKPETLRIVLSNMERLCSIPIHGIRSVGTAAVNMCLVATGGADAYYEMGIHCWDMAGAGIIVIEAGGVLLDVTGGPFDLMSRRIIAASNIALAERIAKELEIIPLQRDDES
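CHO-M1 cells (CHO stably expressing M1 receptor), compound up to 46 uM final, stimulated with carbachol (50 uM as added) in buffer with 50mM LiCl, pH 7.4, 30 min at 37C. Cytosolic IP1 read by TR-FRET; AC50 from Hill fits.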
IMPase Li cell = cell-permeable IMPase inhibitors with lithium potentiation | Potency, µM (titrated, usually from 59.4 µM), inactives show top-dose activity, negative = IMPase inhibition, hits mostly inhibitors | AID 1457 | CHO-M1 cells, IP1 TR-FRET (IP-One), carbachol + lithium | actives 0.35% (n = 210,000);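 further: IP1 builds up when IMPase is blocked and the TR-FRET signal falls; potency means the concentration at half of the fitted maximal effect; plate controls were basal vehicle for no effect and high inhibitor control for full effect; nearly all actives have a fitted effect of over 50% in size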
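Lithium-sensitised IP1 accumulation assay; M1-expressing CHO cells treated 30 min at 37C with compound. Competitive antibody detection by time-resolved FRET followed a 10 min room-temperature lysis step.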
NPSR antagonist = antagonists of human neuropeptide S receptor cAMP signaling; Q6W5P4; CHO-NPSR cells, cAMP TR-FRET, antagonist mode; Potency, µM (doses to about 38.3 µM), for inactives: top-dose activity change, negative = inhibition, hits mostly inhibitors; actives 1% (n = 220,000); AID 1461; further: potency means the concentration at half of the fitted maximal effect; nearly all actives have a fitted effect of over 50% in size
HPGD block = blocks human HPGD enzyme activity; P15428; purified HPGD, NADH fluorescence kinetic, PGE2 substrate; actives 4.3% (n = 150,000); Potency, µM, without a hit: top-dose activity change, negative = inhibition, actives largely listed as inhibitors; active means well fitted inhibition curve with a large enough effect, not every such curve was filed as active; inconclusive means small, poorly fitted or top-dose-only effect, or another doubt; inactive means no such curve, though single readings can be large or run the other way; further: potency means the concentration at half of the fitted maximal effect
Target sequence (P15428 whole entry, looked up): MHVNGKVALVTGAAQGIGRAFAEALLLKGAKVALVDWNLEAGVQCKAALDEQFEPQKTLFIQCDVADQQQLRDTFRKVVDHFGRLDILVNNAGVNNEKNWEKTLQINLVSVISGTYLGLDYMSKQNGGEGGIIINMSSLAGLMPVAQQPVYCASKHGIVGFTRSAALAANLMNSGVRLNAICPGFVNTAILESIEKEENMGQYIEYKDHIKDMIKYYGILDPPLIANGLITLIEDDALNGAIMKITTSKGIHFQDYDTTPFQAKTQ
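NADH formation kinetics: reaction with 30 uM PGE2 and 1 mM NAD+ (final), 20 nM enzyme, Tris-HCl pH 8 with Tween 20, after 15 min compound preincubation at room temperature. Fluorescence change, last versus first of five reads.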
* = called active by the depositor; ? = inconclusive; · = no result given; [ ] = another dose, or the depositor's remark. Unless noted, the call rests on the fitted dose curve; in most records, active means well fitted curve in the direction sought with a large enough effect; inconclusive means small, poorly fitted or top-dose-only effect, or another doubt; inactive means no such curve, though single readings can be large; an effect the other way counts as inactive or inconclusive. Unless noted, on the % scale 0 is the no-effect control and ±100 the full control effect.

SMILES | 12-hLO inh | ALDH1A1 block | IMPase cell inh | IMPase Li cell | NPSR antagonist | HPGD block
Cc1cc(C)nc(NC(=O)c2ccc(C)c([N+](=O)[O-])c2)n1 | 4.2% | 5.9% | 3.6 | -12.4% | -7.9%[46.1 µM] | 6.3%
Cc1oc2ccc(O)c(CN3CCOCC3)c2c1C(C)O (centres undefined) | 7.2% | 7.08µM* | 12.9 | 20.6% | -0.6%[46.1 µM] | -2.5%
COC(=O)[C@@H]1[C@@H](C#N)C2(c3ccccc3-c3ccccc32)N(c2ccc(Cl)cc2)N1C#N | -4.0% | -25.7% | 19.5 | 12.0% | 10µM* | ?
O=C(CNC(=O)C(c1ccccc1)c1ccccc1)N/N=C/c1ccc(O)c([N+](=O)[O-])c1 | 0.1% | 12.6µM* | · | 0.4% | -19.8% | -14.5%
COc1ccc(Oc2ccc(N/C=C3/CCCC3=O)cc2)cc1 | 0.1% | ? | · | 7.4% | -3.5% | -18.1%
O=C1NCCN(Cc2c(F)cccc2Cl)C1CC(=O)N1CCCCO1 (centres undefined) | · | -15.8% | · | 3.8% | 15.7% | ·
NC1=NC(=O)/C(=C/c2cn(CCC(=O)O)nc2-c2ccc(F)cc2)S1 | -0.7% | -15.2% | -12.3 | 0.2% | 8.4% | 25.1µM*
COc1ccc(S(=O)(=O)N(CC(=O)NC2CC2)C2CCCCC2)cc1Cl | -2.6% | 8.91µM* | 21.7 | 34.7%[38.3 µM] | -9.6%[46.1 µM] | -5.9%
CCOc1ccc(C(=O)NCC(c2cccs2)N(C)C)cc1OCC (centres undefined) | -0.3% | -9.0% | 1.8 | 28.1% | 0.7% | -5.9%
O=C(CSC1=NCCS1)Nc1cccc2ccccc12 | -4.2% | ? | -8.8 | 35.1%[38.3 µM] | -9.2%[46.1 µM] | 14.1µM*
CCCCOc1cccc(C(=O)NC(=S)Nc2cccc(C(F)(F)F)c2)c1 | -2.0% | 8.91µM* | · | 3.4% | -33.1% | -21.1%
CC1(C)CC(=O)C(N=Nc2cccc(S(=O)(=O)N3CCOCC3)c2)=C(O)C1 | · | · | · | · | 19.0% | ·
Nc1ncnc2c1[nH]c(=O)n2C1OC(CO)C(O)C1O (centres undefined) | -3.3% | 5.6% | · | 1.5% | · | -0.9%
CCc1ccc(C(C)NC(=O)/C=C/c2ccc(Br)cc2)cc1 (centres undefined) | -0.4% | 15.2% | 0.8 | 35.8%[38.3 µM] | -16.9%[46.1 µM] | -7.5%
O=C(Cc1ccc(Br)cc1)c1ccc(O)cc1O | ? | 2.1% | -3.7 | · | -15.0%[46.1 µM] | ·
CSc1nc(N)nc(SCC(=O)c2ccccc2)c1C#N | -9.5% | ? | 5.8 | 18.3%[38.3 µM] | -19.5%[46.1 µM] | -28.7%
Cn1c(Cn2c(=O)sc3ccccc32)nnc1SCC(N)=O | 5.0% | 0.8% | -10.4 | -1.4% | 4.8%[46.1 µM] | -4.2%
CCOC(=O)/C(C)=C1\NC(C)(C)Cc2ccccc21 | -10.9% | ? | · | 9.0% | 3.6% | 20µM*
NC(=O)c1c(NC(=S)Nc2ccc(F)cc2)sc2c1CCCC2 | · | 10µM* | · | -15.0% | 8.2% | ·
Oc1ccc(/C(Cc2ccccn2)=N\Nc2ccccc2)c(O)c1 | · | 17.8µM* | · | 14.8% | -41.8% | ·
O=C(O)CCN=C1CCCc2ccccc2N1 | 3.1% | 31.6µM* | -1.4 | 6.1%[38.3 µM] | -5.5%[46.1 µM] | -13.0%
CCOC(=O)C(c1ccc(OC)c(OC)c1)C1c2ccccc2C=C(C)N1C(=O)OC (centres undefined) | 1.5%[11.4 µM] | 18.8%[13.5 µM] | · | 12.6% | · | -4.3%
O=C(CCNS(=O)(=O)c1cccc2nsnc12)NC1CCCc2ccccc21 (centres undefined) | 1.2% | ? | 8.0 | 26.6%[38.3 µM] | -11.8%[46.1 µM] | -7.2%
O=C(/C(Br)=C/Nc1cc(Cl)ccc1Cl)C(F)(F)F | 1.1% | 15.8µM* | · | -7.0% | 4.9% | ?
CCN(CC)S(=O)(=O)c1ccc(/C(O)=C(\C#N)c2nc3ccccc3n2C)cc1 | -3.3% | 20µM* | 3.5 | 4.8%[38.3 µM] | ? | -18.3%
Cc1cc(C(C)(C)C)oc1C(=O)N(CC(=O)NC1CCCC1)Cc1ccccc1Cl | -4.2% | ? | -5.7[1.84 µM] | 46.1%[38.3 µM] | 7.94µM* | -20.4%
O=S(=O)(Nc1ccc(Cc2ccncc2)cc1)c1cccs1 | -0.2% | 10.4% | 11.9 | 25.1%[38.3 µM] | -21.1%[46.1 µM] | 28.2µM*
CC1(C)C(=O)Nc2ccccc2N1C(=O)COc1ncnc2c(Cl)cc(Cl)cc12 | -8.0% | 28.2µM* | -3.5 | · | -11.6%[46.1 µM] | ·
Cc1[nH]n(-c2ncc(-c3ccccc3)s2)c(=O)c1C(c1ccc(Br)cc1)C(C#N)C#N (centres undefined) | -3.3% | 12.6µM* | · | 8.7% | -53.6% | 10µM*
